# From PubChem
# A selection: hits, their analogues and other compounds. The true share with any hit is near 12%.
# Sfp inh: inhibitors of Bacillus subtilis Sfp phosphopantetheinyl transferase; Q9F4F7; Biochemical Sfp PPTase activity, qHTS; Potency, µM, for the others: largest response in the series, negative = inhibition, hits mostly inhibitors; actives 3.5% (n = 310,000); AID 1490;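 further: the enzyme is Sfp with the accession as filed and its product quenches rhodamine fluorescence; 0% = enzyme reaction without inhibitor and -100% = no enzyme wells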
#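 Fluorescence-quenching assay: 15 nM Sfp-PPTase preincubated 15 min at room temperature with compound, then 5 uM rhodamine-CoA and 12.5 uM BHQ-2-labelled YbbR peptide added. Fluorescence (ex 525/em 598 nm) read at start and after 30 min; difference gives rate.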
# HP1b chromo inh: inhibitors of HP1-beta chromodomain binding to methylated histone tails; AlphaScreen HP1-beta / biotin-H3K9me3 peptide binding; AID 540317; Potency, µM (doses to about 114 µM), for inactives: at the highest dose activity change, negative = inhibition, usual class: inhibitors; actives 0.56% (n = 390,000); P83916; further: nearly all actives have a fitted effect of over 70% in size
#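 Compound inhibition of the preformed complex between 50 nM HP1-beta and 50 nM biotinylated H3K9me3 peptide was read by AlphaScreen. Buffer was PBS pH 7.4 with 0.01% Tween-20. Incubations ran 30 min at room temperature, with 10 ug/mL donor/acceptor beads.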
# G9a inh: G9a (human) methyltransferase inhibition; Q96KQ7; G9a H3K9 monomethylation, AlphaScreen, 2 h; Potency, µM (highest dose often 102 µM), without a hit: top-dose activity, negative = inhibition, hits mostly inhibitors; actives 8.8% (n = 350,000); AID 504332; further: on the % scale 0 is the no-effect control and ±100 the full control effect; nearly all actives have a fitted effect of over 75% in size
#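 AlphaScreen detection with an anti-monomethyl H3K9 antibody quantified product after a 2 h room-temperature reaction containing 500 nM biotinylated H3K9 peptide, 20 µM SAM and 20 nM enzyme, which had been preincubated 15 min with compound.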
# BAZ2B inh: blocks human BAZ2B; AlphaScreen BAZ2B-H3K14Ac peptide displacement; Potency, µM (top dose mostly 114 µM), inactives show at the highest dose activity change, negative = inhibition, most hits filed as inhibitors; actives 4.4% (n = 360,000); AID 504333; further: on the % scale 0 is the no-effect control and ±100 the full control effect; nearly all actives have a fitted effect of over 60% in size
#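 In this displacement format the biotinylated H3(5-23) peptide acetylated at Lys14 serves as ligand at 50 nM, with BAZ2B at 50 nM in PBS pH 7.4 containing 0.01% Tween-20. Donor and acceptor beads are 10 ug/mL final.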
# L3MBTL1 inh: inhibitors of human L3MBTL1. Potency, µM (titrated, usually from 57.1 µM), without a hit: at the top dose activity, negative = inhibition, actives largely listed as inhibitors. Q9Y468. actives 0.66% (n = 230,000). AlphaScreen L3MBTL1–H3K9me1 peptide binding; further: on the % scale 0 is the no-effect control and ±100 the full control effect; nearly all actives have a fitted effect of over 60% in size
# Target sequence (Q9Y468 whole entry, looked up): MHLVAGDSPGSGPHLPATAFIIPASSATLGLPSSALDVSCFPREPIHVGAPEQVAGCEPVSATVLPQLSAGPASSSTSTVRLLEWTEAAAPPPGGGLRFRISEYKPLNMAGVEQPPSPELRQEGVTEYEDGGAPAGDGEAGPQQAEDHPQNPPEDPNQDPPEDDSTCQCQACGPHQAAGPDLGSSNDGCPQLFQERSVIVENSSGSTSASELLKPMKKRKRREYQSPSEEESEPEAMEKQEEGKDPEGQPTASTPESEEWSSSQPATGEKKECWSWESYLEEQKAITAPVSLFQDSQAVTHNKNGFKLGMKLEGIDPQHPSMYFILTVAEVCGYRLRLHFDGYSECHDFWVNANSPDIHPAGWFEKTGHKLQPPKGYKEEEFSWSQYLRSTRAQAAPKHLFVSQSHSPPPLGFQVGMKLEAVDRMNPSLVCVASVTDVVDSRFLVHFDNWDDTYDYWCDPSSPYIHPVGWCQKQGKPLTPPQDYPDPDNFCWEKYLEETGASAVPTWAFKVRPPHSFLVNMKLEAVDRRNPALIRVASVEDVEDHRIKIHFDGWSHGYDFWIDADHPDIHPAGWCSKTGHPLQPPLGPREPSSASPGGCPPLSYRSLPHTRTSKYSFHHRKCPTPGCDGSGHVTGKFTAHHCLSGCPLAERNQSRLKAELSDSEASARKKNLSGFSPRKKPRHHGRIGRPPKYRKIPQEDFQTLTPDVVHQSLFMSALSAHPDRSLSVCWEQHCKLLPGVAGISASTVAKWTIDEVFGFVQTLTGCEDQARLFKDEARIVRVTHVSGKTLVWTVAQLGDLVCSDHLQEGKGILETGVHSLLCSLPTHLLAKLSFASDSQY
#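 AlphaScreen proximity signal between nickel-chelate acceptor and streptavidin donor beads (final 10 ug/mL) reports binding of 50 nM L3MBTL1 to 75 nM biotin-H3 K9me1 peptide; complex incubated with compounds 30 min at room temperature; cefsulodin titration as control.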
# JMJD2A Tudor: blocks the human JMJD2A Tudor domain; O75164; AlphaScreen JMJD2A-Tudor / H3K4me3 peptide binding; Potency, µM (top dose mostly 114 µM), for the others: at the highest dose activity change, negative = inhibition, actives largely listed as inhibitors; actives 4.4% (n = 390,000); AID 504339; further: on the % scale 0 is the no-effect control and ±100 the full control effect; nearly all actives have a fitted effect of over 50% in size
# Active calls of the source: *; ? = inconclusive; . = not tested or not shown; ! = a repeat was not active; [ ] = another dose, or the depositor's remark. The call rests on the fitted dose curve; in most records, active means well fitted curve in the direction sought with a large enough effect; inconclusive means small, poorly fitted or top-dose-only effect, or another doubt; inactive means no such curve, though single readings can be large; an effect the other way counts as inactive or inconclusive. Potency means the concentration at half of the fitted maximal effect.
SMILES,Sfp inh,HP1b chromo inh,G9a inh,BAZ2B inh,L3MBTL1 inh,JMJD2A Tudor
Cc1nc(NC(=O)COC(=O)c2cccs2)c(Cl)cc1Cl,.,-1%,?,8%,-3%,-17%
Nc1nc(-c2cccs2)c(-c2cccs2)s1,5%,?,?,?,.,-26%
S=c1[nH]nc(NCCCN2CCOCC2)s1,35µM*,?,1.3µM*,32µM*,2%,3.5µM*
CCOc1ccccc1NS(=O)(=O)c1c(C(=O)OC)sc2cccc(F)c12,.,25%,15%[59 µM],-16%,.,-13%
Cc1ccc(/C=N/n2c(C)nnc2C)cc1,13%,2%,7%,0%,9%,-8%
O=C(/C=C/c1ccccc1)NC(=S)NNC(=O)Cc1cccs1,-9%,19%,?,11%,40%,5%
COc1ccc2[nH]c3c(c2c1)[C@@H]1CCN2C(=O)CCC[C@H](C3)[C@H]12,2%,11%,32µM*,?,-7%,-22%
NC(=S)N/N=C/c1ccccc1[N+](=O)[O-],4.5µM*,?,.,-10%,1%,-12%
COc1cc(CNc2ccc3c(c2)CCC3)cc(OC)c1O,40µM*,32µM*,?,40µM*,-15%,4µM*
COC(=O)N1C2=C(c3ccccc3[C@@H]1CC(=O)Nc1ccc3cc4ccccc4cc3c1)[C@@H]1C(=O)N(c3ccccc3)C(=O)[C@@H]1[C@H](C)C2,23%,.,.,.,.,.
Cc1cccc(Cn2nnc3c2C(=O)c2ccccc2C3=O)c1,-7%,-26%,?,13µM*,-19%[11.4 µM],-14%
COc1cc(NC(=S)N2CCC(C(N)=O)CC2)cc(OC)c1,?,23%,-6%[59 µM],10%,3%,-2%
CCSc1nc2sc3c(c2c(=O)[nH]1)CC(C)(CC)OC3 (stereo not given),-7%,47%,107%[59 µM],4%,-3%,-3%
Cc1ccc(CN2CCC(C(=O)NCCC(C)C)CC2)o1,2%,?,32µM*,?,-2%,45µM*
COc1ccc(N=C(C)C2=C(O)c3ccccc3C2=O)cc1,-12%,7%,1%[59 µM],?,-6%,?
Cc1cc(SCC(=O)c2ccc(O)c(O)c2)n2nc(C)c(-c3ccccc3)c2n1,0%,4%,11µM*,?,-23%,-19%[11.4 µM]
CSc1ccccc1C(=O)Nc1ncn[nH]1,56µM*,44%,1.6µM*,?,-23%,79µM*
Cc1ccc2nc3c(cc(C(=O)NCC4CCCO4)c(=N)n3CCCOC(C)C)c(=O)n2c1 (stereo not given),16%,-11%,56µM*,0%,7%,?
O=C(CCN1C(=O)/C(=C\c2cccs2)SC1=S)Nc1ccccn1,11%,13%,?,?,?,-23%
COc1ccc(C2CC(=O)Oc3c(C(CCN4CCOCC4)c4cc(OC)c(OC)c(OC)c4)c(OC)cc(OC)c32)cc1 (stereo not given),-2%,9%,?,-37%,.,?
Cc1oc(-c2ccc(Cl)cc2)nc1CN1CCCC(C(=O)NCc2ccccc2)C1 (stereo not given),.,4%,0%[59 µM],-37%,.,-32%
O=C(OCC#CCSc1nnc(-c2ccc([N+](=O)[O-])cc2)o1)c1cccs1,5%,-25%,32µM*,?,.,?
COc1ccc2ccccc2c1C1CC(=O)N2CN(Cc3ccco3)CSC2=C1C#N (stereo not given),5.6µM*,?,0.56µM*,-27%,-5%,?
CCOC(=O)c1cc2c(ccn2C)n1CC(=O)N(C)C,-8%,37%,.,-13%,-7%,-15%
CCn1c2ccccc2c2cc(CN3CCN(S(=O)(=O)Cc4ccccc4)CC3)ccc21,5%,?,7.1µM*,79µM*,1%,1µM*
SMILES,Sfp inh,HP1b chromo inh,G9a inh,BAZ2B inh,L3MBTL1 inh,JMJD2A Tudor
Cc1ccc(N(Cc2cc(=O)[nH]c3ccccc23)C(=O)CCl)c(C)c1,-12%,3%[57 µM],50µM*,-26%,.,-35%
CCOC(=O)c1ccccc1OCc1cc(C2Nc3ccccc3C(=O)N2c2cccc3ccccc23)ccc1OC (stereo not given),.,-8%[57 µM],.,.,.,-3%[57.1 µM]
COc1ccc2[nH]c(O)c(N=NC(=O)c3ccc(NS(=O)(=O)c4cccs4)cc3)c2c1,.,24%,-3%[12.7 µM],50µM*,-30%,?
Brc1cccc(-c2nnc3n2CCCCC3)c1,18%,36%,18%[59 µM],5%,.,-13%[11.4 µM]
COc1ccc(OC)c(C(=O)NC(CC(N)=O)c2ccc(N3CCC(Cc4ccccc4)CC3)c([N+](=O)[O-])c2)c1 (stereo not given),7%,-20%,.,45µM*,-9%,?
COc1ccc(N2CCN(c3oc(Cc4cccc5ccccc45)nc3C#N)CC2)cc1,4%,?,7%[0.0925 µM],4µM*,?,?
O=C1CCCN2N=C(SCC(=O)Nc3ccc(OC(F)(F)F)cc3)SC2=N1,14%,8%,5%,-1%,.,-11%
COc1ccc2c(c1)OC(C)(C)C(c1ccccc1)C2c1ccc(OCCN2CCCC2)cc1 (stereo not given),50µM*,.,?,.,.,.
O=C(O)[C@H]1CCCN1,45µM*!,.,40%[59 µM],.,.,.
COc1ccc(CC(=O)Nc2ccc(S(=O)(=O)N3CCN(C)CC3)cc2)cc1,.,37%,21%[59 µM],6%,1%,-23%
CC(C)[C@H](Nc1ccc(C(F)(F)F)cc1[N+](=O)[O-])C(=O)O,36%,22%,.,-9%,10%,-22%
COc1ccc(OC)c(-n2c(=S)[nH]c3cc(C(=O)NCCCN4CCCC4=O)ccc3c2=O)c1,?,.,28µM*,-34%,2%,.
O=C(NNc1ccc(C(F)(F)F)cc1[N+](=O)[O-])c1ccc(NS(=O)(=O)c2ccc(F)cc2)cc1,7%,?,25µM*,10µM*,?,22µM*
COc1ccc(Br)cc1CN1CCSCC1,-8%,56µM*,45µM*,?,1%,3.5µM*
CN(C)c1ccc(/C=C(/NC(=O)c2ccccc2)C(=O)N2CCCC2)cc1,17%,14%,10µM*,-17%,.,-6%
O=C(c1ccc([N+](=O)[O-])cc1)N(c1ccccn1)c1ccccn1,-15%,20%,-8%[12.7 µM],-4%,22%,-19%
O=C(O)Cc1c[nH]c2cccc(O)c12,?,35µM*,-33%[12.7 µM],35µM*,5.6µM*,22µM*
CN(Cc1nccn1C)C(=O)c1cc(COc2cccc(C(F)(F)F)c2)on1,0%,37%,2%,-30%,.,-15%
